Measured values from PubChem BioAssay (NCI).
Values joined by “and” are separate entries in the source; they are usually repeats but may differ in a detail not shown here. Identical values can stand only once. The panel holds about 83,000 compounds, 20% with a hit somewhere; the sample as a whole holds those more often.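 Cells were grown in 96-well plates and exposed to the test compound at a single concentration for 48 hours; results are reported as percent growth, with values below 10 considered active.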 Active and inactive are the calls of the source.

Each compound was assayed on HL-60(TB) leukemia (assay: NCI-60 one-dose screen, 48 h (100 = growth as untreated, 0 = no growth, -100 = all killed)). Settings: 10 µM unless noted.

| Structure (SMILES) | growth |
| --- | --- |
| NNc1ncnc2sc3c(c12)CCN(Cc1ccccc1)C3 | 18.8% (inactive) |
| CC1CC(c2ccc(N(C)C)cc2)=NN1c1nc(O)c(C2=c3cc(Br)ccc3=NC2=O)s1 (stereo not given) | 68.7% (inactive) |
| Cc1ccc2nc(SCc3ccccc3F)n(-c3ccccc3)c(=O)c2c1 | 104% (inactive) |
| CCCCNC(=S)Nc1ccc(OCc2nc3ccccc3[nH]2)cc1 | 31.7% (inactive) |
| Cc1nn(-c2ccccc2)c2ncn(CC(=O)N/N=C/c3ccccc3O)c(=O)c12 | 6.2% (active) |
| Cn1cc(-c2cc3nc(-c4c[nH]c5ccc(Br)cc45)cc(N)n3n2)c2ccccc21 | -45.3% (active) |
| C/C(=C\c1ccc(O)cc1O)c1ccc2ccc(O)cc2[o+]1 | 63.2% (inactive) |
| COc1ccc(/C=C/c2nc3ccccc3c(=O)n2CC(=O)Nc2ccc(Cl)cc2)cc1 | 96.2% (inactive) |
| Cc1ccc(C(C(=O)NC2CCCCC2)N(Cc2ccccc2Cl)C(=O)c2ccc(CN3CCOCC3)o2)o1 (stereo not given) | 84.6% (inactive) |
| COc1ccc(C2c3sc4ccc(C)cc4c3Oc3nc(N)nc(N)c32)cc1 (stereo not given) | 84.8% (inactive) |
| O=C(COc1ccc2c(c1)CCCC(=O)N2)NCc1ccccc1 | 70.4% (inactive) |
| Cc1occc1C(=O)NN1C(=O)/C(=C/C=C/c2ccc([N+](=O)[O-])o2)SC1=S | 0.964% (active) |
| O=C(NNC(=S)NCCc1ccccc1)c1ccc(OCc2nc3ccc(Cl)cc3[nH]2)cc1 | 88.9% (inactive) |
| NS(=O)(=O)c1ccc(CCNC(=O)CSc2ccc(-c3ccc(Br)cc3)nn2)cc1 | 55.4% (inactive) |
| Cc1oc(-c2ccccc2)nc1CN[C@@H]1C[C@@H]2C[C@H]([C@H]1C)C2(C)C | -23.7% (active) |
| COc1ccc(-c2nc3cc(C)ccc3n2CC(=O)N=Nc2c(O)[nH]c3ccccc23)cc1 | 8.05% (active) |
| CCCCSc1nc(Nc2ccc(S(N)(=O)=O)cc2)c(C#N)c(-c2ccc(Cl)cc2)n1 | 62.9% (inactive) |
| Cc1ccc(S(=O)(=O)N2CCN(S(=O)(=O)c3oc(-c4ccccc4)nc3C#N)CC2)cc1 | 69.4% (inactive) |
| O=C(CSc1nnc(-c2ccc(-c3nc4ccc(Cl)cc4[nH]3)cc2)o1)Nc1ccc(Br)cc1 | 29.7% (inactive) |
| C=CCSc1nnc(-c2ccc(-c3nc4ccc(Cl)cc4[nH]3)cc2)o1 | 29.8% (inactive) |

| Structure (SMILES) | growth |
| --- | --- |
| Cn1c(O)c(N=Nc2nc(-c3cc4ccccc4oc3=O)cs2)c2cc(Br)ccc21 | 96.6% (inactive) |
| COc1ccc(-c2nc(SCC(C)C)nc(NCCc3c[nH]c4ccccc34)c2C#N)cc1 | 63.2% (inactive) |
| CCc1ccccc1-c1nc(CN[C@@H]2C[C@@H]3C[C@H]([C@H]2C)C3(C)C)c(C)o1 | -35.9% (active) |
| O=C(Cc1c(-c2cccc([N+](=O)[O-])c2)n(-c2ncnc3c2c(-c2ccccc2)c(-c2ccccc2)n3Cc2ccccc2)[nH]c1=O)c1ccc(Cl)c(Cl)c1 | 11.6% (inactive) |
| CCN1CCN(Cc2ccc(NC(=O)c3cccc(-n4cc(-c5ccc(NC(C)=O)nc5)nn4)c3)cc2C(F)(F)F)CC1 | 65.4% (inactive) |
| O=c1[nH]c2ccccc2cc1CSc1cccc(Nc2nccc(-c3ccc4ccccc4c3)n2)c1 | 93.5% (inactive) |
| N#Cc1c(NC(=O)c2cccc(C(F)(F)F)c2)sc2c1CCC(O)=C2 | 30% (inactive) |
| Cc1cc(C(NC(=O)C2CC3(CC(Nc4cccc5c4C(=O)N(C4CCC(=O)NC4=O)C5=O)C3)C2)c2ccc3c(c2)OC(F)(F)O3)c(O)c2ncccc12 (stereo not given) | -16.4% (active) |
| COC(=O)c1c(C(=O)OC)c2c3ccccc3c3ccccc3n2c1C(=O)C(F)(F)F | 107% (inactive) |
| Cc1ccccc1NC(=O)c1cccc(NC(=O)CCl)c1 | 19% (inactive) |
| CCCn1cc(-c2nc(Nc3ccc(C(=O)NCCCCNc4cccc5c4C(=O)N(C4CCC(=O)NC4=O)C5=O)cc3)nc3[nH]ccc23)cn1 (stereo not given) | -36.9% (active) |
| CC(=O)Nc1cccc(-n2c(COc3ccc(Br)cc3)nc3ccccc32)c1 | 113% (inactive) and 103% (inactive) |
| COc1cc(C=O)ccc1Oc1nc(Nc2ccc(F)cc2)nc(N(C)C)n1 | 65.2% (inactive) and 70.8% (inactive) |
| Cc1ccc2nc(COc3ccc(C(=O)NNC(=S)NC(=O)c4ccccc4)cc3)[nH]c2c1 | 70.7% (inactive) |
| CCOC(=O)CNC(=O)CN(Cc1ccccc1)C(=O)[C@@]1(C)CCC[C@]2(C)[C@H]3C[C@H]4C(C(C)C)=C[C@]3(CC[C@H]21)[C@@H]1C(=O)OC(=O)[C@@H]14 | 9.46% (active) |
| COC(=O)C[C@](O)(CCCC(C)(C)O)C(=O)O[C@H]1C(OC)=C[C@@]23CCC(=O)N2CCc2cc4c(cc2[C@@H]13)OCO4 | 97.4% (inactive) |
| C=CC[n+]1cccc2c3ccccc3ccc21 | 57.2% (inactive) |
| O=C1S/C(=C\c2ccc([N+](=O)[O-])cc2)C(=O)N1CCN1CCCCC1 | 98.6% (inactive) |
| N#Cc1c(NC(=O)c2ccc(C(F)(F)F)cc2)sc2c1CCC(=O)C2 | 7.73% (active) |
| O=C(/C=C/Nc1ccccc1)c1ccc2c(c1)Nc1ccccc1S2 | 90.9% (inactive) |
